Hits are enriched below; roughly 3% of the tested compounds scored in any of these assays.
Nrf2 ARE act: qHTS of Nrf2 Activators. 410,000 tested, 0.31% active. AREc32 ARE-luciferase reporter (MCF7-derived line), luminescence, 24 h. Potency, µM (top dose mostly 46.1 µM), without a hit: top-dose activation, hits mostly activators. AID 624171, 2012; note: % of control where 0% means no effect; nearly all actives have a fitted effect of over 65% in size
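Luciferase luminescence (Steady-Glo, 30 min at room temperature) served as the read-out of ARE activation in AREc32 cells treated with compounds for 24 hr at 37 deg C.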
TrxR1 substrate: qHTS Assay for Substrates of Mammalian Selenoprotein Thioredoxin Reductase 1 (TrxR1): qHTS; Thioredoxin reductase 1, cytoplasmic (Rattus norvegicus), O89049; purified TrxR1 substrate turnover, NADPH consumption readout; Potency, µM (titrated, usually from 114 µM), for the others: at the top dose activity change, negative = substrate turnover; 390,000 tested, 0.01% active; note: % is set by controls: 0 for no effect and ±100 for the full control effect; nearly all actives have a fitted effect of over 50% in size
Target sequence (O89049 whole entry, looked up): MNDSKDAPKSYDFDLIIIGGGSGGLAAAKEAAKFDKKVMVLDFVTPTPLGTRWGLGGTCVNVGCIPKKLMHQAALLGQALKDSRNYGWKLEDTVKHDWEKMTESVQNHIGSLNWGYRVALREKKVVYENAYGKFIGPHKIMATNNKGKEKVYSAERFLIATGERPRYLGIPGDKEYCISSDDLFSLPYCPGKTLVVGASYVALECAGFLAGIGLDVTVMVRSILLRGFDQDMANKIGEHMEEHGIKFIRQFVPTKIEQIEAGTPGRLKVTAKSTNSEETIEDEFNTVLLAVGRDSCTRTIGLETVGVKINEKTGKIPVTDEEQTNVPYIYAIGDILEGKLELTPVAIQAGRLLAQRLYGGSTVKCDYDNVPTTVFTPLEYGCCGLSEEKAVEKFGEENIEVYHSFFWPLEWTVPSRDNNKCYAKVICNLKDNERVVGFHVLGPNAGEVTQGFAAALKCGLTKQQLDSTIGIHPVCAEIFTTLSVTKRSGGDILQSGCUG
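Rat TrxR1, dispensed at 90 nM, was prereduced with 400 uM NADPH (final) for 5 min at ~22 deg C, then incubated with compound 15 min before 400 uM selenite. A first-read NADPH fluorescence drop versus no-compound background flagged substrates.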
Nrf2 block: Nrf2 qHTS screen for inhibitors | A549 ARE-Fluc reporter, luciferase luminescence, 18-24 h | Potency, µM (doses to about 46 µM), without a hit: top-dose activity change, negative = inhibition, hits mostly inhibitors | 360,000 tested, 2.1% active; note: % is set by controls: 0 for no effect and ±100 for the full control effect; nearly all actives have a fitted effect of over 60% in size
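Reporter: ARE-Fluc in A549. Exposure: 18-24 h, 37 °C, 5% CO2, 5% FBS OPTI-MEM. Readouts: fluorescent cytotoxicity (CellTiter-Fluor), then luminescent Nrf2 signal after BugLite.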
TrxR1 inh: qHTS Assay for Inhibitors of Mammalian Selenoprotein Thioredoxin Reductase 1 (TrxR1): qHTS. Thioredoxin reductase 1, cytoplasmic (Rattus norvegicus), O89049. recombinant rTrxR1, NADPH fluorescence consumption, selenite substrate. Potency, µM (series often up to 114 µM), for inactives: top-dose activity change, negative = inhibition, most hits filed as inhibitors. 390,000 tested, 1% active. AID 588453, 2011; note: % is set by controls: 0 for no effect and ±100 for the full control effect; nearly all actives have a fitted effect of over 65% in size
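Rat TrxR1 (90 nM in the dispensed reagent) was pre-reduced with 400 uM NADPH for 5 min at room temperature, then incubated with compound for 15 min. After 400 uM selenite was added, NADPH fluorescence (Ex 340/Em 450 nm) was followed for 8 min.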
A549 viability: Nrf2 qHTS screen for inhibitors: counterscreen for cytotoxicity; 390,000 tested, 0.16% active; A549 ARE-Fluc cells, CellTiter-Fluor viability, 18-24 h; Potency, µM (doses to about 46 µM), for the others: at the highest dose activity change, negative = cytotoxicity, usual class: inhibitors; note: % is set by controls: 0 for no effect and ±100 for the full control effect
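A549 ARE-Fluc cells in 5% FBS OPTI-MEM, 5000 cells/well, rested 2 h then exposed to compounds in concentration-response for 18-24 h at 37 °C. Viability by CellTiter-Fluor fluorescence (Ex 405/Em 525) after 30 min; luciferase luminescence (BugLite, 15 min, RT) read afterwards.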
GALK inh: qHTS Assay for Inhibitors of Human Galactokinase (GALK) | Purified GALK, Kinase-Glo residual ATP luminescence | 270,000 tested, 0.007% active | Potency, µM (doses to about 57.5 µM), for the others: top-dose activity change, negative = inhibition, usual class: inhibitors; note: % is set by controls: 0 for no effect and ±100 for the full control effect
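Human GALK (5 nM) with 35 uM ATP and 100 uM galactose in 20 mM HEPES pH 8.0, 5 mM MgCl2, 60 mM NaCl, 1 mM DTT, 0.01% BSA. After 1 h at room temperature, leftover ATP was read by Kinase-Glo Plus luminescence.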
* marks the source's active call; other numbers are inactive results; ? = inconclusive; · = not tested or not shown; [ ] = dose if it differs, or a comment. Calls come from the whole dose curve; as a rule, active = well fitted curve in the direction sought with a large enough effect; inconclusive = small, poorly fitted or top-dose-only effect, or another doubt; inactive = no such curve, though single readings can be large; an effect the other way counts as inactive or inconclusive. Potency is the fitted concentration of half-maximal effect.

SMILES	Nrf2 ARE act	TrxR1 substrate	Nrf2 block	TrxR1 inh	A549 viability	GALK inh
Cc1ccc2nc(CSc3nc(C)nc4c3oc3ccccc34)[nH]c2c1	-0.4%	5.7%[57.1 µM]	18.4µM*	8.4%	?	·
CCCCOc1cc(NCc2ccccc2)c2ncn(C(C)C)c2c1	-1.3%	-14.6%	?	0.0%	?	·
COc1ccc(C(=O)Nc2ccc(N3CCCCCC3)cc2)cc1S(=O)(=O)N1CCOCC1	-0.6%	-9.8%	13µM*	-5.0%	-17.3%	·
COc1cc(C(C#N)N2CCC(c3ccccc3)=N2)ccc1O (configuration not stated)	13.1%	-4.0%	20.7%	22.4µM*	-6.4%	-0.3%
CCCc1ccc(OC(C)C(=O)Nc2sc3c(c2C(=O)OC)CCCCC3)cc1 (configuration not stated)	0.5%	11.5%[11.4 µM]	-14.0%	5.4%	-1.1%	·
COc1cccc(C2c3c(oc4ccccc4c3=O)C(=O)N2CCCN2CCOCC2)c1OC (configuration not stated)	-0.3%	-1.9%	3.6%	18.0%	1.6%	·
CCc1nn2c(=O)cc(-c3ccncc3)nc2s1	·	·	-29.1%	·	4.7%	·
O=C(Nc1nc(-c2ccc(S(=O)(=O)N3CCCCCC3)cc2)cs1)c1cccs1	3.1%	11.2%[57.1 µM]	6.51µM*	21.6%[57.1 µM]	-11.2%	2.5%
NC(=O)CSc1nc2ccc(NC(=O)COc3ccccc3)cc2s1	4.2%	-11.6%	?	-4.1%	12.5%	·
O=C(NC(=S)Nc1ccc(S(=O)(=O)N2CCCCC2)cc1)c1ccccc1	-0.4%	3.5%[57.1 µM]	·	11.2µM*	2.8%	-2.6%
COc1ccc(OC)c(C(=O)N(C[C@H]2CC[C@@H]([C@@H]3CC[C@H](CO)O3)O2)C(C(=O)NC(C)(C)C)c2ccc(-c3ccccc3)cc2)c1 (some centres not stated)	5.2%	-6.4%	25.9µM*	-2.0%	?	·
O=S(=O)(c1ccc(NC(=S)N2CCN(c3ccccc3F)CC2)cc1)N1CCOCC1	-0.8%	2.3%	13µM*	6.8%[57.1 µM]	-2.8%	0.4%
C(=Nc1ccc2ccccc2n1)c1ccccn1	·	13.9%	·	-12.6%	·	·
O=C(CCNc1ccc(F)cc1)c1cccc([N+](=O)[O-])c1	?	4.7%	1.4%	3.55µM*	-9.7%[1.84 µM]	1.0%
COc1ccccc1Nc1cc(C(=O)NCc2cccs2)c2ccccc2n1	13.6%	6.5%	11.1%	-21.1%	-5.1%	·
CCCCN1CC(c2nc3ccccc3n2CCCCOc2c(C)cccc2C)CC1=O (configuration not stated)	-3.9%	-7.0%	?	0.1%	6.6%	·
Cn1c(NC(=O)/C=C\c2ccccc2)cc(=O)n(C)c1=O	11.2µM*	-14.3%	?	10.7%[57.1 µM]	2.9%	-0.9%
Cc1ccc(NC(=O)CCS(=O)(=O)c2ccc(Br)s2)c(Br)c1	3.8%	4.5%	-3.6%	14.6%	-3.0%	·
CCOc1cccc(C2C(C#N)=C(N)Oc3cc(C)[nH]c(=O)c32)c1OCC (configuration not stated)	0.0%	0.0%	1.7%	26.5%	7.2%	4.7%
CN(c1ccccc1)S(=O)(=O)c1cccc(NC(=O)c2nn(C)c(=O)c3ccccc23)c1	2.0%	5.1%	23.1µM*	24.2%	-2.0%	·
Cc1ccc(NC(=O)Cn2c(=O)n(-c3ccc(CC(=O)NCC4CCCO4)cc3)c(=O)c3ccccc32)cc1 (configuration not stated)	0.5%	-4.0%	4.3%	2.0%	-2.5%	·
CCOC(=O)c1c(C)[nH]c(C(=O)OCC(=O)Nc2sccc2C(N)=O)c1C	-0.5%	11.6%	8.2µM*	20.3%	?	·
Cc1cccc(C(=O)Nc2ccc(-c3nc4cc(C(C)C)ccc4o3)cc2)c1	5.3%	18.5%	14.6µM*	-16.2%	1.9%	·
CCCNC(=O)COC(=O)c1ccccc1C(=O)c1ccc(Cl)c([N+](=O)[O-])c1	?	3.7%	-18.6%	50.1µM*	1.4%	3.4%
CCC1Sc2ccc(S(=O)(=O)CCC(=O)NCc3ccc(C)o3)cc2NC1=O (configuration not stated)	4.0%	-2.7%	11.9%	50.1µM*	-1.0%	-2.1%
SMILES	Nrf2 ARE act	TrxR1 substrate	Nrf2 block	TrxR1 inh	A549 viability	GALK inh
N#Cc1c(NC(=O)/C=C/c2ccco2)sc2c1CCCC2	14.8%	-7.1%	?	39.8µM*	-24.1%	0.5%
Cc1ccc(Cl)cc1NC(=S)NCCCSC1CCCCC1	2.7%	-4.5%[57.1 µM]	25.9µM*	3.8%[57.1 µM]	?	-2.5%
COc1cccc(C(=O)Nc2ccc(NC(C)=O)cc2)c1	0.1%	8.2%	24.1%	22.9%	-12.4%	0.7%
Cc1ccc(NC(=O)C2CCN(c3ncnc4sc(C)c(C)c34)CC2)cc1S(=O)(=O)N(C)C	-0.1%	0.8%[57.1 µM]	23.1µM*	4.0%[57.1 µM]	-16.1%	·
O=C(N/N=C/c1cccn1-c1ccc([N+](=O)[O-])cc1)c1cccnc1	-0.5%	7.4%[11.4 µM]	18.4µM*	12.1%[11.4 µM]	?	·
Cc1cccc2sc(N(Cc3cccnc3)C(=O)CCS(=O)(=O)c3ccccc3)nc12	22.4µM*	-4.0%[57.1 µM]	·	?	4.3%	·
Cc1cccc(CNc2ncnc3ccc(-c4ccoc4)cc23)c1	-0.8%	21.7%	18.4µM*	23.4%	-15.6%	·
Cc1nc(CS(=O)(=O)c2ccccc2)cc(N2CCN(c3ccccc3F)CC2)n1	-0.8%	-2.9%	20.6µM*	4.6%[57.1 µM]	-1.2%	11.4%
O=C1Nc2ccccc2Oc2cc([N+](=O)[O-])cc(Oc3ccccc3)c21	8.1%	-7.6%	?	-14.7%	-0.2%	·
O=C(N/N=C/c1ccccn1)c1cc(-c2ccc(Br)cc2)nc2ccccc12	0.0%	6.1%[57.1 µM]	13µM*	16.4%[57.1 µM]	?	-0.2%
CC[C@@]1(c2ccccc2OC)C(=O)N(C(=O)OC)N1C(=O)OC	5.6%	6.0%[57.1 µM]	-24.0%	?	-9.2%	·
COc1cc2c(NC3CCN(C)CC3)nc(N3CCCN(C)CC3)nc2cc1OCCCCCCN(C)C	·	76.0%	·	?	·	·
COC(=O)c1nc(NC(=O)c2ccc(Br)cc2)n[nH]1	2.8%	-2.2%	-11.3%	?	8.0%	4.2%
O=C(NC(=S)Nc1cccc(Cl)c1N1CCCCC1)c1ccco1	11.2%	7.6%[57.1 µM]	?	24.6%[57.1 µM]	-13.6%	-1.8%
O=C(CN1C(=O)COc2ccccc21)N1CCCC1	-0.4%	1.6%	10.6%	24.5%	0.2%	-1.3%
COc1ccc(CCNC(=O)C(=O)NCC(c2ccco2)S(=O)(=O)c2cccs2)cc1 (configuration not stated)	5.1%	0.8%[57.1 µM]	·	-7.2%[57.1 µM]	10.7%	·
CN(C)c1ccc(C2C=C(c3ccccc3)Nc3nnnn32)cc1 (configuration not stated)	5.8%	0.9%	9.9%	1.8%	4.7%	·
NNC(=O)c1ccc(CSc2cccc3cccnc23)cc1	3.0%	16.9%[57.1 µM]	5.5%	29.1%[57.1 µM]	12.0%	-2.0%

Screens as filed in PubChem.
